Source: PubChem BioAssay (National Center for Advancing Translational Sciences (NCATS))
TDP1 block: qHTS Assay for Inhibitors of Tyrosyl-DNA Phosphodiesterase (TDP1); Tyrosyl-DNA phosphodiesterase 1 (Homo sapiens), Q9NUW8; recombinant TDP1, AlphaScreen DNA substrate cleavage; Potency, µM (series often up to 130 µM), inactives show top-dose activity change, negative = inhibition, actives largely listed as inhibitors; hit rate 0.28% among 350,000; AID 485290, 2010; note: nearly all actives have a fitted effect of over 40% in size
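Signal: AlphaScreen proximity between streptavidin donor and anti-FITC acceptor beads on intact substrate. Reaction: Tdp1 1 nM, substrate 15 nM final, 5 min RT after 15 min compound preincubation.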
DT40 TDP1 no CPT: qHTS for Inhibitors of human tyrosyl-DNA phosphodiesterase 1 (TDP1): qHTS in cells in absence of CPT; DT40 Tdp1-/- hTDP1 cells, no CPT, ATP luminescence, 48 h; Potency, µM (series often up to 46.2 µM), without a hit: at the highest dose activity change, negative = growth inhibition, actives largely listed as inhibitors; hit rate 15% among 420,000; AID 686978, 2013; note: nearly all actives have a fitted effect of over 55% in size
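Camptothecin absent (DMSO only). Human TDP1-complemented DT40 knockout cells, 400 cells/well, 37 °C for minimum 48 hr; ATP measured via CellTiter-Glo, 30 min dark incubation, luminescence.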
Gal4-VP16 FLuc: VP16 counterscreen qHTS for inhibitors of ROR gamma transcriptional activity. Drosophila S2 Gal4-VP16 UAS-luciferase, luminescence, 20 h. hit rate 3.5% among 310,000. Potency, µM (top dose mostly 53.6 µM), inactives show at the highest dose activity, negative = inhibition, hits mostly inhibitors. AID 2546, 2010;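 note: Gal4-VP16 expression switched on by copper sulfate through the metallothionein promoter; nearly all actives have a fitted effect of over 50% in size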
RORgamma inh: qHTS for inhibitors of ROR gamma transcriptional activity | Nuclear receptor ROR-gamma (Mus musculus), P51450 | Drosophila S2 Gal4-RORgamma UAS-luciferase reporter, 20 h | Potency, µM (doses to about 53.6 µM), for inactives: at the top dose activity change, negative = inhibition, most hits filed as inhibitors | hit rate 5.4% among 310,000; note: nearly all actives have a fitted effect of over 60% in size
Target sequence (P51450 whole entry, looked up, the tested form may be a part): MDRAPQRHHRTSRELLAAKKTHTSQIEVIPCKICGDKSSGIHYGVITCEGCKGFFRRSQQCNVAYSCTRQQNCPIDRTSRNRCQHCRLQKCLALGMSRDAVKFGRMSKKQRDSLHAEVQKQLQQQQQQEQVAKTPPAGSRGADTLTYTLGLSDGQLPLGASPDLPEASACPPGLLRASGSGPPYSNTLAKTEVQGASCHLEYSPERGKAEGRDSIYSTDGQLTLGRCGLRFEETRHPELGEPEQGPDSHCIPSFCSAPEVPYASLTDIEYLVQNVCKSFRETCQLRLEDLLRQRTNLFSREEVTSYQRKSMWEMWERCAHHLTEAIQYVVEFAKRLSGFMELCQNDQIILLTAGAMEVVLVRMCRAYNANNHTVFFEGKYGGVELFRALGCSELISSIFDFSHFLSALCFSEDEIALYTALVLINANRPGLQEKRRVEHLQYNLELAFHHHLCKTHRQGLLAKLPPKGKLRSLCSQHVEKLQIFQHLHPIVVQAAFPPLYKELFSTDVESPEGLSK
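Luminescence from a UAS-regulated Photinus luciferase reporter in stably transfected Drosophila Schneider cells is measured; decreased signal marks ROR gamma inhibition. Fusion expression is induced by 700 uM copper sulfate for 20 hr.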
DT40 TDP1 CPT: qHTS for Inhibitors of human tyrosyl-DNA phosphodiesterase 1 (TDP1): qHTS in cells in presence of CPT; chicken DT40 Tdp1-/-;hTDP1 cells + 20 nM CPT, ATP luminescence, 48 h; Potency, µM (doses to about 46.2 µM), for inactives: at the top dose activity change, negative = growth inhibition, most hits filed as inhibitors; hit rate 12% among 420,000; note: nearly all actives have a fitted effect of over 55% in size
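Chicken DT40 Tdp1-/- cells stably complemented with human TDP1 were seeded at 400 cells/well in medium containing 20 nM camptothecin, exposed to pin-transferred compounds, and grown at 37 °C for at least 48 hr. Viability was read as ATP luminescence.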
* hit, by the source's call; ? = inconclusive; . = no result shown; [ ] = dose if it differs, or a comment. Compounds with a hit are over-represented: about 19% of the library has one in this group of screens. Calls come from the whole dose curve; as a rule, active = well fitted curve in the direction sought with a large enough effect; inconclusive = small, poorly fitted or top-dose-only effect, or another doubt; inactive = no such curve, though single readings can be large; an effect the other way counts as inactive or inconclusive. % is set by controls: 0 for no effect and ±100 for the full control effect; potency is the fitted concentration of half-maximal effect.

SMILES | TDP1 block | DT40 TDP1 no CPT | Gal4-VP16 FLuc | RORgamma inh | DT40 TDP1 CPT
O=C(Cn1c(=O)n(-c2ccc(Cl)cc2)c(=O)c2c3c(sc21)CCC3)c1ccc(F)cc1 | -2% | 9.2µM* | . | . | 8.2µM*
O=C(NCCOc1ccccc1)C1CCC(=O)N(CCN2CCOCC2)C1 (configuration not stated) | 5% | 16% | 8% | 1% | 11%
O=C(Cc1ccc(Cl)c(Cl)c1)Nc1ccccc1N1CCCC1 | 7% | ? | 1% | 1% | 15µM*
Cc1ccc2nc(-c3ccc(NC(=O)COC(=O)c4ccc(Br)o4)cc3)sc2c1 | 1% | ? | 4µM* | 0.28µM* | ?
CSc1nsc(SCC(=O)Nc2ccc(OC(C)=O)cc2)n1 | 3% | ? | 1% | 26% | ?
CC(C)CCNC(=O)C1CCCN1C(=O)NC1CCCCC1 (configuration not stated) | -2% | -7% | -9% | -20% | 4%
CCNC(=S)N1CCC(NC(=O)C2CCCCC2)CC1 | -4% | -6% | -2% | 9% | 3%
O=C(NCCCN1CCC(Cc2ccccc2)CC1)c1ccc(CS(=O)c2ccccc2Cl)o1 (configuration not stated) | . | 21µM* | . | . | 23µM*
CC(C)(C)c1nnc2sc(SCC(=O)c3ccc(Cl)cc3)nn2c1=O | 6% | ? | -11% | 24% | -24%
CCOc1ccccc1C(=O)N(Cc1ccccc1F)C1CCS(=O)(=O)C1 (configuration not stated) | -1% | 6% | . | . | 0%
O=C(Cn1cnc(S(=O)(=O)N2CCOCC2)c1)Nc1ccc(OC(F)(F)F)cc1 | 1% | 10% | -6% | -3% | -7%
CCOc1ccc(NC(=O)CCCc2nc(-c3cccc(OC)c3)no2)cc1 | 5% | 21µM* | . | . | ?
COc1cc(/C=N/O)c(Br)cc1OCC(=O)Nc1ccccc1C | 0% | -21% | 1% | 27% | 9%
Cc1ccc2c(c1)C(=O)C1(O)CCN(c3ccccc3)C1=N2 (configuration not stated) | 5% | 6.3µM* | 3% | 29% | 8.9µM*
CC(C)NCC(=O)Nc1c2c(nc3ccccc13)CCC2 | 0% | -12% | 17% | -32% | -23%
Fc1ccc2c(c1)C1OCCCC1C(c1ccccc1)N2 (configuration not stated) | . | 18µM* | 0% | 19% | ?
COc1ccc(/C=N\NS(=O)(=O)c2ccc(C)cc2)cc1COc1ccccc1[N+](=O)[O-] | 4% | ? | -3% | 37% | ?
Cc1ccc(NC(=S)N(CCCN2CCCC2)Cc2cccn2Cc2ccc(Cl)cc2)cc1Cl | 8% | 6.5µM* | -5% | ? | ?
N=c1n(Cc2ccccc2)c2ccccc2n1CC(O)c1ccccc1 (configuration not stated) | 3% | 21µM* | -9% | 1% | 10µM*
COc1cc(/C=C(\C#N)C(=O)NCC2CCCO2)ccc1O (configuration not stated) | 0%[12.3 µM] | -7% | 25% | 4% | -9%
O=C1C=C(c2n[nH]nc2-c2ccccc2)C[C@@H](c2ccc(F)cc2)C1 | . | 16µM* | . | . | ?
COc1cc(N(C)C)ccc1C=c1c2ccccc2n2c1cc(-c1ccccc1)[n+]2C | . | 0.37µM* | . | . | 0.52µM*
COc1ccc(-c2cccc(C(=O)NCC(=O)O)c2)cc1 | 4% | 3% | 2% | 21% | -5%
CN(C)C(=S)Oc1ccccc1C1SCCS1 | . | ? | . | . | 0%
COc1cc(/C=N/N2CCN(C3c4ccccc4-c4ccccc43)CC2)ccc1O | 2% | 23µM* | ? | 43% | 26µM*
SMILES | TDP1 block | DT40 TDP1 no CPT | Gal4-VP16 FLuc | RORgamma inh | DT40 TDP1 CPT
N#Cc1ccc(CN2CC[C@@]3(CCCN(C(=O)c4ccco4)C3)C2)cc1 | . | -14% | 0% | 14% | 9%
Cn1c(=O)[nH]c(=O)c2[nH]c(N(Cc3ccccc3)Cc3ccccc3)nc21 | 3% | 15µM* | 3% | -26% | ?
Cc1cccc(Cn2c(COc3ccc(Cl)cc3)nc3ccccc32)c1 | . | 16µM* | . | . | 23µM*
O=C(NCCn1ccc2ccccc21)c1cccc([N+](=O)[O-])c1 | 5% | 23µM* | -10% | 33% | 29µM*
COc1cccc(OC)c1C(=O)Nc1cccc(-c2cn3ccsc3n2)c1 | 3% | ? | . | . | -68%
N=c1n(CCN2CCCCC2)c2ccccc2n1CC(=O)c1cccs1 | -9% | 21µM* | 1% | 16% | 18µM*
Cc1ccc(-n2ncc(C(=O)NCc3ccco3)c2C2CCN(C(=O)OC(C)(C)C)CC2)cc1C | 5% | ? | . | . | 16µM*
CC(=O)c1cccc(NC(=O)c2cccc(S(=O)(=O)N(C)C)c2)c1 | 4% | ? | 1% | 24% | -2%
CCn1c(=O)c(C(=O)CN2CCc3ccccc32)c(N)n(Cc2ccccc2)c1=O | 3% | ? | -14% | 24% | ?
CN(CC1CCCO1)S(=O)(=O)c1ccc(C(=O)Nc2nnc(-c3ccccc3)o2)cc1 (configuration not stated) | 8% | 8.2µM* | 0.56µM* | 0.63µM* | 18µM*
CCOCCn1c(N(C)Cc2ccccc2)nc2c1c(=O)[nH]c(=O)n2C | 3% | -23% | -4% | -13% | -16%
COc1ccc(CCNC(=O)C2CCN(C(=O)c3ccc(OC)c(OC)c3)CC2)cc1 | . | -9% | -4% | -11% | 3%
COc1ccc(-c2cc(-c3c(O)c(OC)c4occc4c3OC)[nH]n2)cc1 | 6% | 5.8µM* | ? | ? | 5.8µM*
O=C(NC(=S)N1CCN(C/C=C/c2ccccc2)CC1)c1ccco1 | 6% | 21µM* | 4µM* | 1.1µM* | ?
Cc1ccccc1-c1nc(CN(Cc2c(C)nn(C)c2C)C2CC2)c(C)o1 | -2% | 23µM* | 13µM* | 5.6µM* | ?
O=Cc1cn(CC(=O)N2CCCCCC2)c2ccccc12 | . | 18% | 2% | 5% | -8%
COc1ccc(OC)c(C(=O)N/N=C/c2ccccn2)c1 | 4% | 6% | 1% | 27% | 6%
O=C([O-])c1cc(-c2ccccc2)cc(-c2ccccc2)[n+]1Cc1ccccc1 | -9% | . | . | . | .
CCCCCc1ccc(-c2cn(CCc3c[nH]c4ccccc34)nn2)cc1 | . | ? | -26% | -11% | ?
O=[N+]([O-])c1c(-c2cn[nH]c2)n[nH]c1-c1cn[nH]c1 | 3% | ? | 1% | -2% | -16%
Cc1cccc(NC(=O)NCCc2ccc(Cl)cc2)c1 | 3% | -29% | 17%[10 µM] | 15% | 3%
